Measured values published in publication PMC7862700, “An all-to-all approach to the identification of sequence-specific readers for epigenetic DNA modifications on cytosine”.

What was measured:
Assay in all cases: DAPPL (digital affinity profiling via proximity ligation, sequencing); 10 mM Tris-HCl pH 7.5, 50 mM NaCl, 1 mM DTT, 4% glycerol, room temperature, 30 min; GST-TFs on glutathione beads, 16-mer random dsDNA library, 0.1% formaldehyde crosslink after washing; high values mean tight binding
Conditions in all cases: protein: recombinant; tags: N-terminal GST; dsDNA, one strand shown
ERF = molecular target: T1, ERF (Homo sapiens, UniProt P50548 1-548)
T1 sequence: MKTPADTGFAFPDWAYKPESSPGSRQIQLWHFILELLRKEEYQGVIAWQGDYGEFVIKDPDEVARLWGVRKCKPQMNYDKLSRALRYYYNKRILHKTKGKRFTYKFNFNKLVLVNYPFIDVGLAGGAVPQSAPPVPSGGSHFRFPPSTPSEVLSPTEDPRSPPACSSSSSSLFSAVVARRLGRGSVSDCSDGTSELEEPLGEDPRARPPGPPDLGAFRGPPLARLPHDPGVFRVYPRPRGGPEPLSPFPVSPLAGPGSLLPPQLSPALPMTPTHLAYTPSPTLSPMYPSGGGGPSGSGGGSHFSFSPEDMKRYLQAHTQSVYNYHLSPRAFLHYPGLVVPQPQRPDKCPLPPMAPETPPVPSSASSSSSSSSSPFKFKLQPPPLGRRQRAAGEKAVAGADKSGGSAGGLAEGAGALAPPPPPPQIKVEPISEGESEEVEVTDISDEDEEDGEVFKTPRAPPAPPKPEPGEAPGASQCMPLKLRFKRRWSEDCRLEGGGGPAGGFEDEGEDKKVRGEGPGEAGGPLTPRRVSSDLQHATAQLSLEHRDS
Summary of the method: (§1)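 Binding signal is defined as a hexamer's read frequency for one factor over its frequency for the tag-only sample. To obtain reads, GST-fused human transcription factors were expressed in yeast, captured on glutathione beads, barcoded with DNA and pooled with that sample. Pools met 200 nmole of a 16-mer random double-stranded DNA library in Tris/NaCl/DTT/glycerol buffer for 30 min at room temperature before washing, 0.1% formaldehyde crosslinking, proximity ligation (BsaI/T4 ligase, 1 h, 37 °C), PCR and Illumina NextSeq500 sequencing.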

ETV3L = molecular target: T2, ETV3L (Homo sapiens, UniProt Q6ZN32 1-361)
T2 sequence: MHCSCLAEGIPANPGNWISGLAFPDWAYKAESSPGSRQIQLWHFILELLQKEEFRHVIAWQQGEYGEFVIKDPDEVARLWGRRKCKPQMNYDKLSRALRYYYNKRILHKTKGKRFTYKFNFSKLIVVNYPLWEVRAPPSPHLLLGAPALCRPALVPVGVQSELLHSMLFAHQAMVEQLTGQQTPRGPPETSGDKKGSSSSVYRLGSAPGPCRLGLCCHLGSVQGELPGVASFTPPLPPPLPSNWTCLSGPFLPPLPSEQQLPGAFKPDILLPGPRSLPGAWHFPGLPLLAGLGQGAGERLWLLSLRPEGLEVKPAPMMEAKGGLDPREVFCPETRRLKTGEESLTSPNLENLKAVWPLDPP
Summary of the method: as §1

ETS2 = molecular target: T3, ETS2 (Homo sapiens, UniProt P15036 1-469)
T3 sequence: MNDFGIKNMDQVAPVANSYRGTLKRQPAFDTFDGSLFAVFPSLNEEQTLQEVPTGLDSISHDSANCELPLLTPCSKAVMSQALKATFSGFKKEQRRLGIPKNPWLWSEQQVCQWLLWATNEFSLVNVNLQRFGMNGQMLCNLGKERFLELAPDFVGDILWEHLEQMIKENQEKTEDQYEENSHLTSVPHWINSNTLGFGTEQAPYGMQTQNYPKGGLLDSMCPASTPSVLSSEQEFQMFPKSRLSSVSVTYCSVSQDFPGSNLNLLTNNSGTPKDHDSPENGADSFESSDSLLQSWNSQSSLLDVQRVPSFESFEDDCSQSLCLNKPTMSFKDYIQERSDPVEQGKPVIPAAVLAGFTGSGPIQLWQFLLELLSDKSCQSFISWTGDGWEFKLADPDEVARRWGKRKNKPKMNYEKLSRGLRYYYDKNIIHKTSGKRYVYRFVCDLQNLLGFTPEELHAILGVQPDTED
Summary of the method: as §1

SPDEF = molecular target: T4, SPDEF (Homo sapiens, UniProt O95238 1-335)
T4 sequence: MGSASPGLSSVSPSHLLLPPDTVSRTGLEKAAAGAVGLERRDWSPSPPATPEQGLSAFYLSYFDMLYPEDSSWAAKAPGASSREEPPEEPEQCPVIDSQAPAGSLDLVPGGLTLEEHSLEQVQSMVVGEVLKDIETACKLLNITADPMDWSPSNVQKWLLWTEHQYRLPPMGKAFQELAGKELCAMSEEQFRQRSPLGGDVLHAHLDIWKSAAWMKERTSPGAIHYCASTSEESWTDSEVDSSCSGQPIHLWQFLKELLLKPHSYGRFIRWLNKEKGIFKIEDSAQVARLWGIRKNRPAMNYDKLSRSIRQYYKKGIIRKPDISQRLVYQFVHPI
Summary of the method: as §1

ETV7 = molecular target: T5, ETV7 (Homo sapiens, UniProt Q9Y603 1-341)
T5 sequence: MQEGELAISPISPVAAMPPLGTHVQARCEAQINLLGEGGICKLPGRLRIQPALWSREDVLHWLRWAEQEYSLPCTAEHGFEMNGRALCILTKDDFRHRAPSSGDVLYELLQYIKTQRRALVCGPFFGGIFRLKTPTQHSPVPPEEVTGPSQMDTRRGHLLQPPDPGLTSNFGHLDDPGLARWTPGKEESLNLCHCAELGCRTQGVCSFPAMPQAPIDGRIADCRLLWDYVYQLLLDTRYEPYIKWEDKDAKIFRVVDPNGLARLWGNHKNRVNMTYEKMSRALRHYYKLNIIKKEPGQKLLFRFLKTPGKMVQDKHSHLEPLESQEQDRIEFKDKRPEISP
Summary of the method: as §1

ELF5 = molecular target: T6, ELF5 (Homo sapiens, UniProt Q9UKW6-2 1-255)
T6 sequence: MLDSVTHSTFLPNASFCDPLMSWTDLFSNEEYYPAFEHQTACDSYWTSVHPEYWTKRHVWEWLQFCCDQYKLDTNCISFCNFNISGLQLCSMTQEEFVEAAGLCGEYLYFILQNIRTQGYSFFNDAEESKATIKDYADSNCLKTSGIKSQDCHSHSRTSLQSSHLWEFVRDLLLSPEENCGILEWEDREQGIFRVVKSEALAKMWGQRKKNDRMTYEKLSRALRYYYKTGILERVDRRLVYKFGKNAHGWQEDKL
Summary of the method: as §1

ETV3 = molecular target: T7, ETV3 (Homo sapiens, UniProt P41162-2 1-143)
T7 sequence: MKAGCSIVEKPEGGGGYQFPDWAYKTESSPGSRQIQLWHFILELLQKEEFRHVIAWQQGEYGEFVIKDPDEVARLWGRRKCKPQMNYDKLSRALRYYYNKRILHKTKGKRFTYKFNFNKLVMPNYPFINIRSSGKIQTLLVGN
Summary of the method: as §1

ETV6 = ETV6 (Homo sapiens, UniProt P41212 1-452)
Sequence of ETV6 (P41212 whole entry): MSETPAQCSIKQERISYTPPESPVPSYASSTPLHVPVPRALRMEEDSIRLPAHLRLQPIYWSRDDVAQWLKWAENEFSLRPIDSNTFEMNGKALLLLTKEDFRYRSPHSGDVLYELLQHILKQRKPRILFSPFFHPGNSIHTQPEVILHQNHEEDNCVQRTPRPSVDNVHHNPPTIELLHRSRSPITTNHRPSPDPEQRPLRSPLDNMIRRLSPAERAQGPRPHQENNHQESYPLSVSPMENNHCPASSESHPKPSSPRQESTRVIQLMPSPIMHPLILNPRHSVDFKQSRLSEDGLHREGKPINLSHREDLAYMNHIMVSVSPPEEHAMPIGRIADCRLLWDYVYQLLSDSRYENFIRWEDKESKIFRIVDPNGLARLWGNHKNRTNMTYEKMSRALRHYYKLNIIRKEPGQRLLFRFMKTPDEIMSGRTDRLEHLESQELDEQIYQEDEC
Summary of the method: as §1

Sequence	binding signal (ERF)	binding signal (ETV3L)	binding signal (ETS2)	binding signal (SPDEF)	binding signal (ETV7)	binding signal (ELF5)	binding signal (ETV3)	binding signal (ETV6)
TTACTC	1.27 fold enrichment (6-mer frequency, TF over GST control)	1.15 fold enrichment (6-mer frequency, TF over GST control)	1.37 fold enrichment (6-mer frequency, TF over GST control)	1.28 fold enrichment (6-mer frequency, TF over GST control)	1.29 fold enrichment (6-mer frequency, TF over GST control)	1.21 fold enrichment (6-mer frequency, TF over GST control)	1.29 fold enrichment (6-mer frequency, TF over GST control)	1.27 fold enrichment (6-mer frequency, TF over GST control)
AGATTT	1.2 fold enrichment (6-mer frequency, TF over GST control)	1.17 fold enrichment (6-mer frequency, TF over GST control)	1.17 fold enrichment (6-mer frequency, TF over GST control)	1.05 fold enrichment (6-mer frequency, TF over GST control)	1.16 fold enrichment (6-mer frequency, TF over GST control)	1.22 fold enrichment (6-mer frequency, TF over GST control)	1.05 fold enrichment (6-mer frequency, TF over GST control)	1.11 fold enrichment (6-mer frequency, TF over GST control)
TACACC	1.21 fold enrichment (6-mer frequency, TF over GST control)	1.17 fold enrichment (6-mer frequency, TF over GST control)	1.1 fold enrichment (6-mer frequency, TF over GST control)	1.24 fold enrichment (6-mer frequency, TF over GST control)	1.13 fold enrichment (6-mer frequency, TF over GST control)	1.18 fold enrichment (6-mer frequency, TF over GST control)	1.18 fold enrichment (6-mer frequency, TF over GST control)	1.15 fold enrichment (6-mer frequency, TF over GST control)
CCGTCT	1.28 fold enrichment (6-mer frequency, TF over GST control)	1.4 fold enrichment (6-mer frequency, TF over GST control)	1.29 fold enrichment (6-mer frequency, TF over GST control)	1.42 fold enrichment (6-mer frequency, TF over GST control)	1.26 fold enrichment (6-mer frequency, TF over GST control)	1.39 fold enrichment (6-mer frequency, TF over GST control)	1.36 fold enrichment (6-mer frequency, TF over GST control)	1.39 fold enrichment (6-mer frequency, TF over GST control)
ATCCTC	1.34 fold enrichment (6-mer frequency, TF over GST control)	1.53 fold enrichment (6-mer frequency, TF over GST control)	1.41 fold enrichment (6-mer frequency, TF over GST control)	1.56 fold enrichment (6-mer frequency, TF over GST control)	1.46 fold enrichment (6-mer frequency, TF over GST control)	1.95 fold enrichment (6-mer frequency, TF over GST control)	1.51 fold enrichment (6-mer frequency, TF over GST control)	1.37 fold enrichment (6-mer frequency, TF over GST control)
CTAACA	1.29 fold enrichment (6-mer frequency, TF over GST control)	1.22 fold enrichment (6-mer frequency, TF over GST control)	1.21 fold enrichment (6-mer frequency, TF over GST control)	1.29 fold enrichment (6-mer frequency, TF over GST control)	1.16 fold enrichment (6-mer frequency, TF over GST control)	1.15 fold enrichment (6-mer frequency, TF over GST control)	1.14 fold enrichment (6-mer frequency, TF over GST control)	1.18 fold enrichment (6-mer frequency, TF over GST control)
ATTCGA	1.29 fold enrichment (6-mer frequency, TF over GST control)	1.47 fold enrichment (6-mer frequency, TF over GST control)	1.31 fold enrichment (6-mer frequency, TF over GST control)	1.28 fold enrichment (6-mer frequency, TF over GST control)	1.28 fold enrichment (6-mer frequency, TF over GST control)	1.24 fold enrichment (6-mer frequency, TF over GST control)	1.22 fold enrichment (6-mer frequency, TF over GST control)	1.23 fold enrichment (6-mer frequency, TF over GST control)
TAATTT	1.43 fold enrichment (6-mer frequency, TF over GST control)	1.48 fold enrichment (6-mer frequency, TF over GST control)	1.41 fold enrichment (6-mer frequency, TF over GST control)	1.32 fold enrichment (6-mer frequency, TF over GST control)	1.37 fold enrichment (6-mer frequency, TF over GST control)	1.46 fold enrichment (6-mer frequency, TF over GST control)	1.24 fold enrichment (6-mer frequency, TF over GST control)	1.39 fold enrichment (6-mer frequency, TF over GST control)
CGGCTC	1.36 fold enrichment (6-mer frequency, TF over GST control)	1.27 fold enrichment (6-mer frequency, TF over GST control)	1.23 fold enrichment (6-mer frequency, TF over GST control)	1.42 fold enrichment (6-mer frequency, TF over GST control)	1.25 fold enrichment (6-mer frequency, TF over GST control)	1.27 fold enrichment (6-mer frequency, TF over GST control)	1.29 fold enrichment (6-mer frequency, TF over GST control)	1.23 fold enrichment (6-mer frequency, TF over GST control)
